Source: PubChem BioAssay (National Center for Advancing Translational Sciences (NCATS))
Only some compounds are listed: those with a hit (about 11% of all), similar ones and a draw of the others.
12-hLO inh: qHTS Assay for Inhibitors of 12-hLO (12-human lipoxygenase); Polyunsaturated fatty acid lipoxygenase ALOX12 (Homo sapiens), P18054; purified 12-hLO, xylenol orange hydroperoxide absorbance; Potency, µM (top dose mostly 57.1 µM), for inactives: at the top dose activity change, negative = inhibition, actives largely listed as inhibitors; actives 0.12% (n = 150,000); note: potency is the fitted concentration of half-maximal effect; nearly all actives have a fitted effect of over 55% in size
Target sequence (P18054 whole entry, looked up): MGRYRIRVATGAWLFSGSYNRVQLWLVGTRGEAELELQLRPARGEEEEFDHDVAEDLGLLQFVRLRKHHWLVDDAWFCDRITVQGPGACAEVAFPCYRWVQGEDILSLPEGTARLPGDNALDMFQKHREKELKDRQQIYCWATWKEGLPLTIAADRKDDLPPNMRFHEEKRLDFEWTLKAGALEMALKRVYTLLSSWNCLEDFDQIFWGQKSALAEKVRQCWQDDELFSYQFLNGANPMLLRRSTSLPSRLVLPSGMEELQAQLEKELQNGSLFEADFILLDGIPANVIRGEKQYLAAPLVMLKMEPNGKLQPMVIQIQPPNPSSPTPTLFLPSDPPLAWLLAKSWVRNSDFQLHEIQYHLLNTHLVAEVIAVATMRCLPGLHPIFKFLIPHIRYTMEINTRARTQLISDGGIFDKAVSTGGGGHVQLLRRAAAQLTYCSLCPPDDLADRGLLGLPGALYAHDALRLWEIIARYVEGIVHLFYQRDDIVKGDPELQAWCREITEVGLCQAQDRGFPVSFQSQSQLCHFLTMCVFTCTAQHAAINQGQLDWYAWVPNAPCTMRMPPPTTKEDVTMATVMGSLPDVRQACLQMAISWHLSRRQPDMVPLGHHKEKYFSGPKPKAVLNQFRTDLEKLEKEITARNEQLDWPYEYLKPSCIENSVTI
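150 nM 12hLO, 25 mM Hepes pH 7.0 + 0.01% Triton X-100; cpd preinc 15 min RT; 40 uM arachidonic acid, 30 min RT; Fe-XO 30 min; A573/A405 ratio as read-out.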
PNC inhibitor: High Content Assay for Compounds that inhibit the Assembly of the Perinucleolar Compartment; actives 3.1% (n = 140,000); activity change (PNC), negative = inhibition, % at 10 µM; PC3M PTB-GFP, PNC prevalence imaging, 16 h; hits give low values;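 active = readout at or below -70, meaning at least 70% loss of cells showing the perinucleolar compartment, a nuclear body marking cancer cells; inconclusive = readout between -30 and a set limit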;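 note: plate controls were DMSO wells for no effect and camptothecin positive control wells for full effect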
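Read-out is percentage of cells bearing a perinucleolar compartment, from automated 20x imaging of fixed, Hoechst-stained PC3M PTB-GFP cells. Cells were seeded 4 h, then exposed 16 h to compound (23 nl of library stock) in duplicate plates.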
ALDH1A1 block: qHTS Assay for Inhibitors of Aldehyde Dehydrogenase 1 (ALDH1A1). Potency, µM (series often up to 75.3 µM), for inactives: at the top dose activity, negative = inhibition, usual class: inhibitors. actives 7.3% (n = 220,000). AID 1030, 2008. Purified ALDH1A1, NADH fluorescence, propionaldehyde substrate; active = well fitted inhibition curve with a large enough effect, not every such curve was filed as active; inconclusive = small, poorly fitted or top-dose-only effect, or another doubt; inactive = no such curve, though single readings can be large or run the other way;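 note: potency is the fitted concentration of half-maximal effect; plate controls were no enzyme wells and a reference inhibitor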
IMPase inh: qHTS Assay for Identifying the Cell-Membrane Permeable IMPase Inhibitors. Inositol monophosphatase 1 (Rattus norvegicus), P97697. CHO-M1 cells, IP1 accumulation, HTRF TR-FRET ratio. inhibition (IP1 accumulation), % at 46.1 µM. 120,000 tested, under 10 active; active = well fitted curve in the direction sought with a large enough effect in the signal ratio, not every such curve was filed as active; inconclusive = small, poorly fitted or top-dose-only effect, or a change in a side signal; inactive = no such curve, though single readings can be large or run the other way; the % refers to the signal ratio;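 note: cells stimulated with carbachol in lithium chloride buffer; plate controls were DMSO basal wells for no effect and reference inhibitor wells for full effect; higher means more IMPase inhibition seen as more IP1 and lower FRET ratio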
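Measured: the HTRF emission ratio (665/620 nm) plus the 620 nm donor channel, each fitted to the Hill equation to give AC50. Cells were CHO-M1 given compounds up to 46 uM and a 30 min carbachol stimulation at 37C.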
HPGD inh: qHTS Assay for Inhibitors of HPGD (15-Hydroxyprostaglandin Dehydrogenase). purified HPGD, NADH fluorescence kinetic, PGE2 substrate. AID 894, 2007. actives 4.3% (n = 150,000). 15-hydroxyprostaglandin dehydrogenase [NAD(+)] (Homo sapiens), P15428. Potency, µM, inactives show at the highest dose activity change, negative = inhibition, usual class: inhibitors; active = well fitted inhibition curve with a large enough effect, not every such curve was filed as active; inconclusive = small, poorly fitted or top-dose-only effect, or another doubt; inactive = no such curve, though single readings can be large or run the other way; note: potency is the fitted concentration of half-maximal effect
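20 nM HPGD preincubated 15 min at room temperature with compound in 50 mM Tris-HCl pH 8, 0.01% Tween 20. Started with 1 mM NAD+ and 30 uM prostaglandin E2; NADH fluorescence (360/450 nm) read 5 times over 30-s intervals, last minus first.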
IMPase Li cell: qHTS Assay for Identifying the Cell-Membrane Permeable IMPase Inhibitors: Potentiation with Lithium; CHO-M1 cells, IP1 TR-FRET (IP-One), carbachol + lithium; Potency, µM (doses to about 59.4 µM), for inactives: at the highest dose activity, negative = IMPase inhibition, most hits filed as inhibitors; actives 0.35% (n = 210,000);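 note: IP1 builds up when IMPase is blocked and the TR-FRET signal falls; potency is the fitted concentration of half-maximal effect; plate controls were basal vehicle for no effect and high inhibitor control for full effect; nearly all actives have a fitted effect of over 50% in size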
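Test compounds were applied to CHO-M1 cells previously cultured for 16–30 h at 2000 per well. A small lithium amount accompanied them; after 30 min at 37C, IP1 was quantified by TR-FRET.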
An asterisk follows results filed as active; ? = inconclusive; / = no result shown; ! = not active in a repeat; [ ] = another dose, or the depositor's remark. Unless noted, calls come from the whole dose curve; as a rule, active = well fitted curve in the direction sought with a large enough effect; inconclusive = small, poorly fitted or top-dose-only effect, or another doubt; inactive = no such curve, though single readings can be large; an effect the other way counts as inactive or inconclusive. Unless noted, % is set by controls: 0 for no effect and ±100 for the full control effect.

SMILES	12-hLO inh	PNC inhibitor	ALDH1A1 block	IMPase inh	HPGD inh	IMPase Li cell
C#CCCCO/N=C1/C[C@@H](O)[C@@H](O)[C@@H]2[C@@H]3C(=O)N(CC)C(=O)[C@H]3CC[C@H]12	/	/	2%[13.5 µM]	/	/	/
O=C(c1cc(-c2ccccc2)on1)N1CCCc2ccccc21	/	/	14µM*	/	/	18%
CCCCC#Cc1nc(NC)c2ncn([C@@H]3O[C@@H](CO)[C@H](O)[C@H]3O)c2n1	-2%	/	-1%	-1	4%	7%
O=C(COc1ccccc1Cl)Nc1cnn(Cc2ccccc2)c1	0%	-94*	?	2	-20%	36%[38.3 µM]
Cc1cccn2c(/C=N/OCc3cccc(F)c3)c(-c3ccc(Cl)cc3)nc12	-1%	36	?	8	?	15%[38.3 µM]
O=[N+]([O-])c1ccc(N2CCCCC2)nc1N1CCCCC1	/	/	0.32µM*	/	/	/
CCOc1ccc(N(Cc2cc3ccc(C)cc3[nH]c2=O)C(=O)COC)cc1	-24%	30	18µM*	4	-13%	-1%[38.3 µM]
CCOC(=O)C1=C(C)NC(=O)NC1c1cccs1 (configuration not stated)	/	/	0%	/	/	3%
C=CCn1c(SCc2csc(C)n2)nc2sc3c(c2c1=O)CCCC3	-2%	30	?	3	-14%	42%[38.3 µM]
Cc1ccc(S(=O)(=O)NC2=C(N3CCN(Cc4ccccc4)CC3)C(=O)c3ccccc3C2=O)cc1	-2%	-19	-1%	-3	-11%	22%[38.3 µM]
Nc1ccc(Oc2ccc([N+](=O)[O-])cc2[N+](=O)[O-])cc1	2%	9	?	-3	-16%	16%[38.3 µM]
COc1cc(/C=C/C(=O)O)ccc1O	-1%	/	-3%	/	-23%	7%
N#Cc1cc2c(OCC(O)CN3CCN(C(c4ccccc4)c4ccccc4)CC3)cccc2[nH]1 (configuration not stated)	/	/	0%	/	/	37%
O=C(Nc1ccc(Oc2ccccc2)cc1)C1CCN(S(=O)(=O)c2ccccc2)CC1	/	/	/	9	/	/
CCn1c(C)c(CCC(=O)O)c(=O)n2nc(-c3ccccc3OC)cc12	3%	56	?	?	?	10µM*
CCCn1c(SCC(=O)NCc2ccccc2)n[nH]c1=O	/	/	10%	/	/	-1%
COC(=O)c1c(C)c2c(c(C)c1O)OC(=O)c1c(C)c(Cl)c(O)c(Cl)c1O2	-13%	/	8%	/	7.1µM*!	-1%
Cc1ccccc1-c1nn2c(-c3ccccc3)nnc2s1	-10%	-18	?	11	28µM*	7%[38.3 µM]
CC(=O)O[C@H]1C2OC(=O)C(C)=C2[C@@H]2OC(=O)[C@]3(CCC4OC41C)OC23 (some centres not stated)	-2%	-119*	0%	/	-7%	17%
CN[C@H]1[C@@H](O)[C@@H](NC)[C@@H]2O[C@@]3(O)C(=O)C[C@@H](C)O[C@H]3O[C@H]2[C@H]1O	3%[25.6 µM]	/	-3%[20.9 µM]	-3[20.6 µM]	-2%	2%
COc1ccc2nc(NC(=O)C3CCN(S(=O)(=O)c4cccc5nsnc45)CC3)sc2c1	-3%	8	-8%	-6	-8%	12%[38.3 µM]
CC(C)c1nc2sc3c(c2c(=O)o1)CCCC3	2%	-94*	0%	4	-27%	3%[38.3 µM]
CCOC(=O)N1CCC2(CC1)C(C#N)=C(N)Oc1n[nH]c(CSc3ccc(C)cc3)c12	-24%	42	-13%	6	-8%	18%[38.3 µM]
Cc1ccc2nc(-c3ccccc3)nc(SC(C)C(=O)NCc3cccs3)c2c1 (configuration not stated)	-1%	28	2%	-11[1.84 µM]	-11%	7%[38.3 µM]
O=c1cc(-c2ccccc2)nc2nc(-c3ccco3)[nH]n12	-1%	-117*	?	3	-26%	8%[38.3 µM]
SMILES	12-hLO inh	PNC inhibitor	ALDH1A1 block	IMPase inh	HPGD inh	IMPase Li cell
COC(=O)[C@H](COC(C)(C)C)NC(=O)O[C@@H]1Cc2cc(Br)ccc2O[C@H]1c1cccc(OC)c1	/	/	16%	/	-4%	21%
CN(C)CCCNC(=O)c1ccc(Cc2nc3ccccc3[nH]2)cc1	-1%	/	2%	/	-10%	/
Nn1cc(-c2ccccc2)nc1SCC(=O)NCCc1ccccc1	/	/	3.2µM*	/	/	19%
CCOC(=O)c1sc(NC(=O)CCN2CCCCCC2)c(C(=O)OCC)c1C	/	/	2.5µM*	/	/	14%
CC(=O)c1ccc(NC(=O)c2cnn3ccccc23)cc1	-1%	?	13µM*	-7	?	0%[38.3 µM]
CC(=O)C1CCC2C3CC=C4CC(O)CC[C@@]4(C)C3CC[C@]12C (some centres not stated)	-6%	/	7%	/	1%	31%
Clc1ccc(-c2csc(NNC3=NCCCCC3)n2)cc1	7%	16	?	2	?	7%[38.3 µM]
COC(=O)C1=C(C(=O)OC)[C@@H]2Nc3ccccc3[C@@]23C[C@@H](C(=O)OC)N(S(=O)(=O)c2c(C)noc2C)C3=N1	-1%[11.4 µM]	/	?	/	0%	8%
O=c1cc(-c2cccc(F)c2)[nH]c2ccccc12	-1%[0.00818 µM]	-91*	4%[120 µM]	/	?	1%
COc1ccc(Cc2n[nH]c(=S)n2N)cc1OC	/	/	10µM*	/	/	-5%
O=C(NCc1ccccc1F)C1CCN(C(=O)c2sccc2-n2cccc2)CC1	/	/	2.5µM*	/	/	-3%
S=c1[nH]nc(CSc2nc3ccccc3s2)n1Cc1ccccc1	-27%	?	?	-4	13µM*	27%[38.3 µM]
CCN(c1ccc(NC(=O)COC(=O)/C=C/c2cccs2)cc1)C(C)C	/	/	0.13µM*	/	/	30%
O=C(NCCN1CCN(c2ccccc2)CC1)c1ccc(NC(=O)C2CCCO2)cc1 (configuration not stated)	2%	?	28µM*	4	-12%	29%[38.3 µM]
CCCOc1ccc2c3c(c(=O)oc2c1OCCC)CCCC3	0%	-111*	?	0	?	19%[38.3 µM]
Cc1cccc(Cn2c(C)nc3c(N)c(C)c(C)cc32)c1	/	/	-1%	/	/	3%
COc1cc(/C=N/NC(=O)c2ccncc2)ccc1Oc1ccc([N+](=O)[O-])cn1	/	/	?	/	/	18%
Cc1ccc(-c2nn(CC(=O)NCc3ccco3)c(=O)c3ccccc23)cc1	0%	-111*	9%	4	-16%	11%[38.3 µM]
